Reference: PubChem BioAssay (NCI)
Compounds without any hit were thinned out: in the full panel of roughly 83,000, 20% have a hit.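 Note: values are percent growth. 100 is the growth of untreated cells, values between 100 and 0 indicate rising inhibition; between -100 and 0 indicates cell death.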 Values without a mark were called inactive. Activity calls are given as the source filed them. The calls were made as follows: active = growth percent below 10; inactive = the rest.

Each molecule was assayed on LOX IMVI melanoma (assay: NCI-60 one-dose screen, 48 h (100 = growth as untreated, 0 = no growth, -100 = all killed)). Details: 10 µM unless noted.

| SMILES | growth |
| --- | --- |
| N#Cc1c(NC(=O)c2ccc([N+](=O)[O-])o2)[n+]([O-])c2cc(F)c(F)cc2[n+]1[O-] | 84.7% |
| CC(C)(C)OC(=O)N1C/C(=C\c2cccs2)C(=O)/C(=C/c2cccs2)C1 | 90.9% |
| CC(Cc1nnc(SCC(=O)Nc2ccc(I)cc2)n1N)c1ccccc1 (stereo not drawn) | 83.7% |
| COC(=O)CC/C(C)=N\Nc1ccc([N+](=O)[O-])cc1 | 16.2% |
| COc1ccccc1OCC(=O)Nc1sc2c(c1C(N)=O)CCC2 | 50.5% |
| CC(=O)N1Cc2ccccc2C(C)Cc2cc(Cl)ccc21 (stereo not drawn) | 105% |
| COc1ccc(/C(=N/O)c2cc(OC)c(OC)c(OC)c2)c(OC)c1N | 45% |
| CC(C)CCC[C@@H](C)[C@H]1CC[C@H]2[C@@H]3CC[C@H]4C/C(=N/O)CC[C@]4(C)[C@H]3CC[C@]12C | 96.6% |
| C/C(=N\NC(=O)CC#N)c1cc2cc(Cl)ccc2o1 | 103% |
| CCC#CC[C@H]1C/C=C2/C(=O)C=C[C@@H]2C/C=C\CCCC(=O)O1 | -55.8% (active) |
| Cc1cc(C(=O)O)c(N)c(C)n1 | 94.7% |
| CCCCCCOc1ccc(C2(Cl)c3ccccc3N(C)c3ccccc32)cc1 | -33.8% (active) |
| CC(C)N(Cc1ccc(CN(C(=O)CCl)C(C)C)cc1)C(=O)CCl | -61.2% (active) |
| COc1cc(-n2nc(C(=O)Nc3ccc(C(=O)O)cc3)nc2-c2ccccc2)cc(OC)c1OC | 101% |
| NC(=O)NNC(=O)c1ccccc1 | 96.5% |
| CC1Cc2c(N(C)C)ncnc2N(C)c2ccc(O)cc21 (stereo not drawn) | 86.2% |
| O=S(=O)(NCCCNc1cc(-c2cn(-c3ccccc3)nc2-c2cccc(O)c2)ccn1)c1ccc(C(F)(F)F)cc1 | 27.4% |
| Cc1ccc(S(=O)(=O)N2CCC(C(=O)Nc3ccc(F)cc3F)CC2)cc1 | 82.3% |
| COc1ccc2c(c1)NC(=O)CN2c1nc(NC2CC2)nc2ccccc12 | 34.9% |

| SMILES | growth |
| --- | --- |
| C=C1C(=O)O[C@H]2[C@H]1CC/C(COC(=O)NCCc1cccc(OC)c1)=C\CC[C@@]1(C)O[C@@H]21 | 3% (active) |
| COc1cc(-c2csc(NC(=O)c3cc(C(F)(F)F)cc(C(F)(F)F)c3)n2)cc(OC)c1OC | 26.5% |
| Clc1nc(Cl)c2ncn(C/C=C/Cn3cnc4c(Cl)nc(Cl)nc43)c2n1 | 38.8% |
| Cc1ccc2c(c1)C(C)Cc1c(ncnc1-n1cnc3ccccc31)N2C (stereo not drawn) | 34% |
| CCN(CC)S(=O)(=O)c1ccc2[nH]c(=O)cc(C(=O)Nc3ccc(OC)cc3OC)c2c1 | 106% |
| COC(=O)CCCCCN=Cc1c(O)c(O)c(C(C)C)c2cc(C)c(-c3c(C)cc4c(C(C)C)c(O)c(O)c(C=NCCCCCC(=O)OC)c4c3O)c(O)c12 | 13.7% |
| CCC(=O)Oc1ccc2c(c1)CC[C@@H]1[C@@H]2CC[C@]2(C)C[C@H](OC(=O)CC)C[C@@H]12 | 76.8% |
| C=C1C(=O)O[C@H]2[C@H]1CC/C(COC(=O)NCc1cc(OC)cc(OC)c1)=C\CC[C@@]1(C)O[C@@H]21 | -31% (active) |
| O=C(Nc1ccc(I)cc1)c1cc([N+](=O)[O-])ccc1O | 20.2% |
| O=C(CNC(=O)c1cccc2ccccc12)Nc1ccccc1Oc1ccccc1 | 15.5% |
| O=C(/C=C/CN1CCOCC1)Nc1cc2c(Nc3ccc(F)c(Cl)c3F)ncnc2cc1OCCOC(F)F | 15.3% |
| O=C(NCCc1c[nH]c2ccccc12)C1Cc2ccccc2CN1C(=O)c1ccco1 (stereo not drawn) | 94.9% |
| Nc1cc2c(cc1N)-c1cc(N)c(N)cc1C2 | 94% |
| COc1ccc(/C(=N\O)c2cc(OC)c(OC)c(OC)c2)c(OC)c1N | 42.5% |
| CCC(c1ccc(OC)cc1)C(CC)c1ccc(O)c(CN2CCCC2)c1 (stereo not drawn) | -79.1% (active) |
| CC(C)(C)c1cc(-c2nc3ccc(N4CCN(CCO)CC4)cc3[nH]2)cc(C(C)(C)C)c1O | -35.5% (active) |
| OCc1c(-c2ccccc2)nc2sccn12 | 104% |
| O=C(OCCCCOC(=O)n1cnc2ccccc21)n1cnc2ccccc21 | 92.9% |
| OC1CC2c3ccccc3C1c1ccccc12 (stereo not drawn) | 97.3% |
